Test: HepG2 liver cancer cell viability effects, profiling panel, resazurin fluorescence, 24 h, PK04 Diversity Set (AID 1172); further: test concentration not given here
Settings: higher = more signal

Row | SMILES | z-score
1 | COC(=O)[C@]1(Cc2ccccc2CN=[N+]=[N-])N=C(c2ccc(OCCCO)cc2)O[C@@H]1c1ccccc1N=[N+]=[N-] | -2
2 | O=C1O[C@H](c2ccccc2)[C@H](c2ccccc2)N2[C@H]1[C@@H](C(=O)O)[C@]1(C(=O)Nc3ccc(C#CC4(O)CCCCCC4)cc31)[C@H]2c1ccccc1OCCO | 1.15
3 | COCCOC(=O)N1C(=O)[C@@]2(c3ccccc31)[C@H](C(=O)Nc1nc3ccccc3s1)[C@H]1C(=O)O[C@H](c3ccccc3)[C@H](c3ccccc3)N1[C@@H]2c1ccccc1OCCO | -0.49
4 | [N-]=[N+]=Nc1ccccc1C[C@]1(C(N)=O)COC(c2ccc(OCCCO)cc2)=N1 | 0.978
5 | CCOC(=O)C1=CCC(c2cccn2C(=O)OC(C)(C)C)N(S(=O)(=O)c2ccc(C)cc2)C1 (stereo unspecified) | 0.573
6 | O=C1C2C=CC(C(O)C(c3ccccc3)c3ccccc3)N(Nc3ccccc3F)C2C(=O)N1c1ccccc1 (stereo unspecified) | -0.353
7 | COc1cc(Cc2cc3c(c(-c4ccccc4)n2)[Si](C(C)C)(C(C)C)OC3)cc(OC)c1OC | 0.233
8 | CC1(C)OB(/C=C\CC(OC(=O)c2ccncc2)c2ccccc2)OC1(C)C (stereo unspecified) | -0.159
9 | COC(=O)[C@@]1(Cc2ccc(F)cc2)[C@H]2c3cc(C(=O)N(C)C)n(Cc4ccc(C(F)(F)F)nc4)c3C[C@H]2CN1C(=O)c1ccccc1 | -0.575
10 | Cc1ccc(S[C@]2(C(=O)NC(C)C)CC(=O)N(Cc3ccccc3)[C@@H]2c2ccc(CO)cc2)cc1 | 0.15
11 | CN1C(=O)C2C=CC(C(O)c3ccc([N+](=O)[O-])cc3)N(Nc3ccccc3)C2C1=O (stereo unspecified) | -1.83
12 | C=CCNC(=O)[C@@H]1[C@H]2C(=O)O[C@H](c3ccccc3)[C@H](c3ccccc3)N2[C@H](c2ccc(OCCO)cc2)[C@@]12C(=O)Nc1ccc(C#CC3=CCCCC3)cc12 | -0.411
13 | O=C/C=C/c1ccc(-c2ccccc2)cc1 | -0.0736
14 | CCCCCCc1nc(Cc2cc(OC)c(OC)c(OC)c2)c(C)c2c1[Si](C(C)C)(C(C)C)OC2 | -0.422
15 | [N-]=[N+]=Nc1ccccc1C[C@]1(C(=O)N2CCCCC2)N=C(c2ccc(OCCCO)cc2)O[C@H]1c1ccccc1 | -0.256
16 | COc1ccc(C(O)C2C=CC3C(=O)N(C)C(=O)C3N2Nc2ccccc2)cc1 (stereo unspecified) | -1.73
17 | COc1ccc(C(=O)Nc2ccc(CN3C(=O)[C@]4(O[C@H](CC(=O)N(CCO)Cc5ccccc5)[C@@H]([Si](C)(C)c5ccc(OC)cc5)[C@@H]4C)c4ccccc43)cc2)cc1 | -1.18
18 | C=C(COC)C(=O)CC[C@@H](OC(=O)c1ccccc1-c1ccccc1C(=O)O)c1ccccc1OCCO | 0.078

Row | SMILES | z-score
19 | C=C1C(=O)C=C2CN(C(=O)c3ccccc3)[C@@](Cc3ccc(F)cc3)(C(=O)OC)[C@@H]12 | -6.48
20 | C=CCOC(=O)[C@@H]1[C@H]2C(=O)O[C@H](c3ccccc3)[C@H](c3ccccc3)N2[C@H](c2ccc(OCCOC(=O)[C@H]3C[C@H]4C(=O)N[C@@H](CCCCN(C)C)C(=O)N4[C@H]3c3cccc(OCCO)c3)cc2)[C@@]12C(=O)Nc1ccccc12 | 0.594
21 | COCCCNC(=O)[C@@]1(Cc2ccccc2I)c2ccccc2C(=O)N(Cc2ccccc2OC)[C@H]1c1ccc(CO)cc1 | -0.831
22 | COCCCNC(=O)[C@@]1(Cc2ccccc2I)c2ccccc2C(=O)N(C2CCCCC2)[C@H]1c1ccc(CO)cc1 | 1.12
23 | O=C1C2C=CC(C(O)C3CCCCC3)N(Nc3ccccc3F)C2C(=O)N1c1ccccc1 (stereo unspecified) | -1.87
24 | COC(=O)C1(CC(C)C)C=C2C(=C(C)C(=O)C2C)CN1 (stereo unspecified) | -1.23
25 | CCOC(=O)C=C1C[C@@H](c2cccc([N+](=O)[O-])c2)O[C@@H](c2cccc([N+](=O)[O-])c2)O1 | 0.151
26 | CC(C)Cc1ccc(CN2CC[C@@H](NC(=O)c3ccccc3)C2)cc1 | -0.375
27 | COc1ccc(CCNC(=O)[C@@]2(c3ccc([N+](=O)[O-])cc3)CC(=O)N(C3CCCCC3)[C@@H]2c2ccc(CO)cc2I)cc1 | -1.29
28 | COC(=O)[C@]1(Cc2ccccc2N=[N+]=[N-])N=C(c2ccc(OCCCO)cc2)O[C@@H]1c1ccccc1CN=[N+]=[N-] | -4.43
29 | C=C(C(=O)CC[C@@H](OC(=O)c1ccccc1-c1ccccc1C(=O)O)c1ccc(OCCO)cc1)C(C)C | -0.304
30 | CC(C)[Si]1(C(C)C)OCc2cc(-c3ccc(-c4ccc(Cl)c(Cl)c4)o3)nc(-c3ccc(Oc4ccccc4)cc3)c21 | -0.213
31 | O=C1C2C=CC(C(O)c3ccccn3)N(Nc3ccc([N+](=O)[O-])cc3)C2C(=O)N1c1ccccc1 (stereo unspecified) | -0.534
32 | O=C1OC[C@@H](c2ccccc2)n2cc(/C=C/c3ccccc3)cc21 | -0.295
33 | CC[C@@H](O[Si](C#C[Si](C(C)C)(C(C)C)C(C)C)(C(C)C)C(C)C)c1cn([C@H](C)c2ccccc2)nn1 | -0.0011
34 | O=C1OCCC/C=C\[C@H]2OC34C=CCN(Cc5ccccc5)C(=O)[C@H]3N(CCO)C(=O)[C@@H]4C12 (stereo partly specified) | -0.122
35 | COc1ccc(C(=O)Nc2cccc(CN3C(=O)[C@]4(O[C@H](CC(=O)N(CCO)Cc5ccccc5)[C@@H]([Si](C)(C)c5ccc(OC)cc5)[C@@H]4C)c4ccccc43)c2)cc1 | -0.754
36 | COC(=O)[C@@]1(Cc2ccc(F)cc2)[C@H]2c3cc(C(=O)N4CCCC4)n(CCc4c[nH]c5cc(F)ccc45)c3C[C@H]2CN1C(=O)c1ccccc1 | 0.182
